Screening results (PubChem BioAssay)
CapD inh = Bacillus anthracis CapD inhibitors, primary screen, biochemical, fluorescence intensity; purified CapD enzyme, fluorescence intensity read-out; hits give low values; z-score (concentration not given with the values); CapD gamma-glutamyltranspeptidase (Bacillus anthracis Ames Ancestor); actives 0.23% (n = 140,000); AID 492967, 2010; in the data active = z-score mostly below about -2.9, no sharp cut-off; inactive = mostly above about -1.9
Large screens that a line does not name were inactive. Shown is part of a subset that was picked to be rich in hits.

COc1cccc(-c2noc(-c3cc4ccccc4oc3=O)n2)c1	none
NC(CC(=O)O)c1ccccc1[N+](=O)[O-] (stereo unspecified)	none
CC(=O)Nc1cccc2nc(C)sc12	none
CS(=O)(=O)c1ccc(Oc2ccc(Oc3ccccc3)cc2)c(NC(=O)C2CC2)c1	none
CCS(=O)(=O)C1=NSC2=NC(=O)/C(=C\c3ccco3)C(=N)N21	none
Cc1ccc(/C=C2/SC(=S)N(CCC(=O)N3CCOCC3)C2=O)cc1	CapD inh -2.58
N#Cc1cn(Cc2ccccc2)c2ccccc12	none
Cc1onc(-c2c(Cl)cccc2Cl)c1C(=O)Oc1ccc(Cl)c(Cl)c1	none
Cc1noc(/C=C/N(C)C)c1S(=O)(=O)N(CCc1ccccc1)Cc1ccccc1	CapD inh -4.3
NS(=O)(=O)c1ccc(-n2cccc2C=Nn2cnnc2)cc1	none
COCCCNC(=S)N/N=C/c1ccc(N(C)C)cc1	none
CCOC(=O)c1cnc2cc(C)nn2c1C	none
O=C(Nc1ccc(F)cc1)N1CCN(C(=O)C2COc3ccccc3O2)CC1 (stereo unspecified)	none
Cc1ccc(-c2nn[nH]n2)cc1	none
COc1ccc(N2C(=O)CCC2(C(N)=O)c2ccccc2)cc1 (stereo unspecified)	none
CCOC(=O)c1c(/N=C/c2c(O)n(C)c3ccccc23)sc(C)c1C	none
CN(C1CCN(Cc2ccc(-c3ccccc3)cc2)C1)S(=O)(=O)c1ccc(F)cc1F (stereo unspecified)	none
Cc1ccc(NC(=S)Nc2ccc(Cl)c(Cl)c2)cc1C	none
CC(C)/C=C1\CC/C(=C\c2ccncc2)C1=O	none
CC(=O)Nc1nc2ccccc2nc1Cl	CapD inh -7.65
O=C(NCCNc1ccc([N+](=O)[O-])cn1)NNC(=O)c1ccc([N+](=O)[O-])o1	CapD inh -5.1
O=C(/C=C/c1ccco1)C1(O)CCCCC1	CapD inh -5.62
CCOc1ccc(S(=O)(=O)NCc2csc(-c3ccccc3)n2)cc1	none
O=C1CC2(CCCC2)C(=O)N1c1ccc(Cl)c(Cl)c1	none
COCCNC(=O)c1ccc(C(=O)NCCOC)cc1	none
O=C(/C=C/c1ccccc1)C1(O)CCCCC1	none
N#C/C(=N\O)C(=O)c1ccco1	CapD inh -4.6
CN(C(=O)CN(c1ccc(Cl)cc1Cl)S(C)(=O)=O)c1ccccc1	none
COc1ccc(OC)c(N2CC(O)(c3ccc(OC)c(OC)c3)[N+]3=C2SCCC3)c1 (stereo unspecified)	none
c1ccc(-c2nnc(CN3CCCCCC3)o2)cc1	none
CC(C)OCc1cc(CN2CCN(C)CC2)c(O)c2ncccc12	none
ONc1nc2ccccc2nc1NO	none
CN1C(=O)/C(=c2/[nH][nH]c(=O)/c2=C\C=C\c2ccccc2)C(=O)c2ccccc21	CapD inh -5.2
CC(=O)Nc1ccc(Nc2ncnc3c2cnn3-c2ccc(Cl)cc2)cc1	none
N=C1/C(=C/c2ccco2)C(=O)N=C2SC=C(c3ccccc3)N12	none
CC(=O)Oc1cc(-c2cccc(C(F)(F)F)c2)c2oc(=O)sc2c1	none
Cn1cnc(S(=O)(=O)Nc2n[nH]c(=S)s2)c1	none
O=C(O)[C@@H]1CCCN1Cc1ccccc1	none
Cc1ccc(OC(=O)OCSc2nn[nH]n2)cc1	CapD inh -7.1
COc1ccc(/C=C/C(=O)C2(O)CCCCC2)cc1OC	CapD inh -4.5
COc1ccc(C2C(C(=O)N3CCCC3)CC(=O)N2c2ccc(OC)cc2)cc1 (stereo unspecified)	none
CC(=O)Oc1cncc(C(=O)O)c1	none
S=C(Nc1cccc(Cl)c1)NC12CC3CC(CC(C3)C1)C2	none
O=C(O)c1cc2cccc([N+](=O)[O-])c2[nH]1	CapD inh -4.63
CSC1=NCCN1C(=O)c1ccccc1	none
COc1ccccc1NC(=O)/C=C/c1ccccc1	none
COC(=O)c1sccc1S(=O)(=O)Nc1ccc2c(c1)OCCO2	none
O=C(NN1S(=O)(=O)c2ccccc2S1(=O)=O)c1nsnc1NCCCl	CapD inh -6.3
N=C(N)Sc1cn(Cc2ccccc2)c2ccccc12	CapD inh -4.8
CN(Cc1ccccc1)C(=O)C1CCCN(c2ncnc3onc(-c4ccc(F)cc4)c23)C1 (stereo unspecified)	none
COc1ccc(CNC(=O)c2cnn3c(C)c(Cc4ccccc4Br)c(C)nc23)cc1	none
N#C/C(=N\Nc1cc(C(F)(F)F)cc(C(F)(F)F)c1)C(=O)c1ccco1	none
COc1cccc(C(=O)NN)c1	none
O=C1/C(=C/c2ccccc2)CCCc2ccccc21	none
COc1ccc(/C=C/C(=O)C2(O)CCCCC2)cc1	none
CCn1c(N)nc2c1c(=O)[nH]c(=O)n2C	none
COc1cccc(OCC(=O)Nc2cccc(C(=O)O)c2C)c1	none
Cc1nnc(SCc2cn3cc(Br)ccc3n2)n1C	none
CCc1nnc(NC(=O)CSc2nnc(NC(=O)c3ccc(C(=O)c4ccccc4)cc3)s2)s1	none
Cc1ccc(OCCOCCN2CCCCC2)c(C)c1	none
CC(=O)N1c2nonc2N(C(C)=O)c2nonc21	CapD inh -11
Cc1cc2ncc(C(=O)/C=C/N(C)C)c(C)n2n1	CapD inh -5.12
CCOC(=O)NC(=S)N1C(C)CCCC1C (stereo unspecified)	none
CCc1ccc(NC(=O)C2COc3ccccc3O2)cc1 (stereo unspecified)	none
Cc1ccc(C2C3C(=O)N(C)C(=O)C3ON2c2ccccc2)cc1 (stereo unspecified)	none
